Records with an inconclusive call do not appear. Activity calls are given as the source filed them. Unless noted, calls come from the whole dose curve; as a rule, active = well fitted curve in the direction sought with a large enough effect in the repeat runs; inconclusive = weak or mixed curves; inactive = no such curve, though single readings can be large; an effect the other way counts as inactive or inconclusive.
Legend:
[1] = qHTS RealTime-Glo MT Cell Viability Assay in HEK293 cells - 0 hour (AID 1224880); note: top concentration of the series differs between compounds; nearly all actives have a fitted effect of over 45% in size
In short: (§1)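 HEK293 cells mixed with RealTime-Glo reagents (NanoLuc plus cell-permeant prosubstrate) at 600 cells/well, preincubated 5 h at 37 C/5% CO2, then given 23 nL compound in DMSO. Nonlytic luminescence from viable cells was read at 0, 8, 16, 24, 32 and 40 h.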

[2] = A CellTox Green Cytotoxicity Assay to monitor cytotoxicity in HEK293 cells - 32 hour (AID 1224881); note: nearly all actives have a fitted effect of over 40% in size
In short: (§2)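 HEK293 cells premixed with CellTox Green dye were seeded at 600 cells/well and left 5 h at 37 C/5% CO2 before pin transfer of 23 nL compound in DMSO. Fluorescence from dye bound to dead-cell DNA was read during 40 h treatment.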

[3] = A CellTox Green Cytotoxicity Assay to monitor cytotoxicity in HepG2 cells - 0 hour (AID 1224882); note: nearly all actives have a fitted effect of over 35% in size
In short: (§3)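 HepG2 cells were seeded together with the CellTox Green dye at 600 cells/well, left 5 h at 37 C/5% CO2, then given compounds in DMSO. Fluorescence from dye bound to dead-cell DNA was read repeatedly over 40 h of treatment at 37 C.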

[4] = A CellTox Green Cytotoxicity Assay to monitor cytotoxicity in HepG2 cells - 32 hour (AID 1224883); note: nearly all actives have a fitted effect of over 50% in size
In short: as §3

[5] = A CellTox Green Cytotoxicity Assay to monitor cytotoxicity in HEK293 cells - 8 hour (AID 1224884); note: nearly all actives have a fitted effect of over 35% in size
In short: as §2

[6] = qHTS RealTime-Glo MT Cell Viability Assay in HepG2 cells - 16 hour (AID 1224885); note: nearly all actives have a fitted effect of over 50% in size
In short: (§4)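 Compound treatment began 5 h after plating HepG2 cells (600/well) with NanoLuc luciferase and prosubstrate. Plates stayed at 37 C for 40 h; luminescence was captured at six time points, 0 h through 40 h.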

[7] = qHTS RealTime-Glo MT Cell Viability Assay in HEK293 cells - 24 hour (AID 1224886); note: top concentration of the series differs between compounds; nearly all actives have a fitted effect of over 50% in size
In short: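 Quantitative high-throughput screen of the Tox21 10K library in HEK293: cells and RealTime-Glo reagents plated together, compound added at 5 h, luminescence monitored through 40 h at 37 C.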

[8] = qHTS RealTime-Glo MT Cell Viability Assay in HEK293 cells - 8 hour (AID 1224887); note: top concentration of the series differs between compounds; nearly all actives have a fitted effect of over 50% in size
In short: as §1

[9] = A CellTox Green Cytotoxicity Assay to monitor cytotoxicity in HEK293 cells - 16 hour (AID 1224888); note: nearly all actives have a fitted effect of over 35% in size
In short: as §2

[10] = qHTS RealTime-Glo MT Cell Viability Assay in HepG2 cells - 0 hour (AID 1224889); note: nearly all actives have a fitted effect of over 50% in size
In short: as §4

[11] = A CellTox Green Cytotoxicity Assay to monitor cytotoxicity in HepG2 cells - 8 hour (AID 1224890); note: nearly all actives have a fitted effect of over 45% in size
In short: as §3

[12] = qHTS assay to identify small molecule antagonists of the estrogen receptor alpha (ER-alpha) signaling pathway using the BG1 cell line in the presence of 0.1 nM 17-beta-estradiol - cell viability counter screen (AID 1259241); note: nearly all actives have a fitted effect of over 40% in size
In short: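 Following 5 days in phenol red-free medium with charcoal-stripped serum, VM7Luc4E2 cells received test compounds alongside 0.1 nM 17beta-estradiol (final) at 37C for 22 hr. Live cells were then quantified via protease-substrate fluorescence.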

[13] = qHTS assay to identify small molecule antagonists of the androgen receptor (AR) signaling pathway using the MDA cell line in the presence of 0.5 nM R1881 - cell viability counter screen (AID 1259242); note: nearly all actives have a fitted effect of over 45% in size
In short: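 MDA-kb2 cells (human breast carcinoma, stably carrying MMTV-luciferase reporter) were exposed to compounds with 0.5 nM R1881 (final) for 16 hr at 37C, 0% CO2; viability then read as live-cell protease fluorescence (CellTiter-Fluor, 30 min) in the same wells.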

[14] = qHTS assay to identify small molecule HDAC inhibitors (AID 1259364); note: top concentration of the series differs between compounds; nearly all actives have a fitted effect of over 45% in size
In short: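 Wild-type HCT-116 cells were plated overnight, exposed to compounds for 2 h at 37 °C, then given HDAC-Glo class I/II luminogenic reagent for 30 min at room temperature before luminescence was read.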

[15] = qHTS assay to identify small molecule HDAC inhibitors - cell viability counter screen (AID 1259365)
In short: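 HCT-116 wild-type, overnight attachment; 2hr drug exposure, 37C; CellTiter-Glo luminescent ATP readout after 30min RT.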

[16] = qHTS assay to identify small molecule antagonists of the sonic hedgehog signaling (Shh) pathway - cell viability counter screen (AID 1259367); note: nearly all actives have a fitted effect of over 55% in size
In short: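 Cells: 3T3 Gli1-Luc, 2,000/well, 4 hr pre-incubation. Compounds in DMSO, then conditioned medium. Incubation 24 hr, 37C, 5% CO2. CellTiter-Fluor at 23 hr, 1 hr, fluorescence.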

[17] = qHTS assay to identify small molecule agonists of the sonic hedgehog signaling (Shh) pathway - cell viability counter screen (AID 1259366); note: nearly all actives have a fitted effect of over 50% in size
In short: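 Compounds in DMSO were pin-transferred onto 3T3 Gli1-Luc cells that had settled 4hr; plates then stood 24hr at 37C and 5% CO2. One hour before the end, CellTiter-Fluor was added and fluorescence recorded.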

[18] = target: Estrogen receptor (Homo sapiens) (UniProt P03372); test: qHTS assay to identify small molecule antagonists of the estrogen receptor alpha (ER-alpha) signaling pathway using the BG1 cell line in the presence of 0.1 nM 17-beta-estradiol (AID 1259244); note: nearly all actives have a fitted effect of over 50% in size
Chain of Estrogen receptor (Homo sapiens) (P03372 whole entry, looked up): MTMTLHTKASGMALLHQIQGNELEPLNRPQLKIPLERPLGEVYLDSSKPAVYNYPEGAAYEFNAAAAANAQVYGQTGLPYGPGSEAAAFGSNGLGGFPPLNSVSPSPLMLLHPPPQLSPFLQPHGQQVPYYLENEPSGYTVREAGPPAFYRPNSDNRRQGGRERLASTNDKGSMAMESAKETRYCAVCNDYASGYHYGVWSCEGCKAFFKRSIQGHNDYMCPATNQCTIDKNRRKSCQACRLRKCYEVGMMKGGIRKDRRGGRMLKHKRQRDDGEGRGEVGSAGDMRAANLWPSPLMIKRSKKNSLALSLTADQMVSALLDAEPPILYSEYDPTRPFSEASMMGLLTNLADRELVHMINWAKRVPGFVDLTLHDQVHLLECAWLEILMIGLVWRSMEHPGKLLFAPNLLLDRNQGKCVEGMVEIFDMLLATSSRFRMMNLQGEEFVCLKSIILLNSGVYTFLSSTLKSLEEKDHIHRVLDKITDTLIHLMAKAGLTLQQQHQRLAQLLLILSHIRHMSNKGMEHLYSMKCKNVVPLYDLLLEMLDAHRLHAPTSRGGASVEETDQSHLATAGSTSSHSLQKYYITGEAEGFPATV
In short: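 VM7Luc4E2 cells (endogenous full-length ER-alpha, stable 4xERE-luciferase) were grown 5 days in phenol red-free medium with charcoal-stripped FBS, then exposed 22 h at 37C to compounds plus 0.1 nM (final) 17beta-estradiol; ONE-Glo luminescence read-out.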

[19] = qHTS assay to identify small molecule phospholipidosis (PLD) inducers (AID 1259344; active = well fitted curve in the direction sought with a large enough effect; an effect the other way counts as inactive or inconclusive)
In short: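 Phospholipidosis is scored by imaging LipidTOX-stained pits in HepG2 cells exposed to compound for 24 h at 37 C; pit counts and integrated intensities per well and per cell serve as outputs.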

[20] = target: Androgen receptor (Homo sapiens) (UniProt P10275); test: qHTS assay to identify small molecule antagonists of the androgen receptor (AR) signaling pathway using the MDA cell line in the presence of 0.5 nM R1881 (AID 1259243); note: nearly all actives have a fitted effect of over 50% in size
Chain of Androgen receptor (Homo sapiens) (P10275 whole entry, looked up): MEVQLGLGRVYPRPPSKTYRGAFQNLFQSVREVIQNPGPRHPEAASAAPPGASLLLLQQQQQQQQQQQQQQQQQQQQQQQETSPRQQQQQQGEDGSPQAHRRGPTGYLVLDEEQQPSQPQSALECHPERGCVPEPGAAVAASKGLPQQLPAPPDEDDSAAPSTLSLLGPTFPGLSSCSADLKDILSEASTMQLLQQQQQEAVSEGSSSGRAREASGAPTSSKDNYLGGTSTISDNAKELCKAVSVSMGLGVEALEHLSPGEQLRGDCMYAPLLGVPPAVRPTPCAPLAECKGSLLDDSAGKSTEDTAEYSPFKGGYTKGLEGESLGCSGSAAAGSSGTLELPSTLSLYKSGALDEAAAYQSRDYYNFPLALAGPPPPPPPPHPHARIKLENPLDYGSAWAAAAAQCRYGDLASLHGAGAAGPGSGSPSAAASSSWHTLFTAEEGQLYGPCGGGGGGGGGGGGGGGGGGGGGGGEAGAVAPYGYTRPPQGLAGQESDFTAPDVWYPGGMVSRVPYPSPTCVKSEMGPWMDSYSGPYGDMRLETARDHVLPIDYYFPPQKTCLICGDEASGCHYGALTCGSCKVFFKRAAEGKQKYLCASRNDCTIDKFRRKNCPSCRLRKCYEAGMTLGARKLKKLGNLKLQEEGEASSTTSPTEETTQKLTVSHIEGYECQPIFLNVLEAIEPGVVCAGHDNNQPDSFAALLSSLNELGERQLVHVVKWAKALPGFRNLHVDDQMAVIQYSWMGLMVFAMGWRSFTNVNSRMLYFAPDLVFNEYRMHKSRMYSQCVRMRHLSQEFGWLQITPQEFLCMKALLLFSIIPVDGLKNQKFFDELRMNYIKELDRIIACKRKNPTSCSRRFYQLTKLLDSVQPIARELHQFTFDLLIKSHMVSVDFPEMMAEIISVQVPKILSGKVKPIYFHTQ
In short: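 MDA-kb2 human breast carcinoma cells carrying an MMTV-luciferase reporter (AR- and GR-responsive) were plated, rested 5 hr at 37C, dosed with compounds, then stimulated with 0.5 nM R1881 (final) for 16 hr; luminescence was read after ONE-Glo.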

Measured: Potency

N[C@@H](CS)C(=O)O
inactive: [1] | [2] | [3] | [4] | [5] | [6] | [7] | [8] | [9] | [10] | [11] | [12] | [13] | [14] | [15] | [16]

OC1OC[C@@H](O)[C@H](O)[C@H]1O (stereo not given in full)
inactive: [1] | [2] | [3] | [4] | [5] | [6] | [7] | [8] | [9] | [10] | [11] | [12] | [13] | [14] | [15] | [17] | [16]

COC(C(=O)O)c1ccccc1 (stereo not given)
inactive: [1] | [2] | [3] | [4] | [5] | [6] | [7] | [8] | [9] | [10] | [11] | [12] | [13] | [15] | [17] | [16]

OCc1ccccn1
inactive: [1] | [2] | [3] | [4] | [5] | [6] | [7] | [9] | [10] | [11] | [12] | [13] | [18] | [19] | [14] | [15] | [17] | [16]

CC(C)CCCC(C)CCCC(C)CCCCC(C)CCCC(C)CCCC(C)C (stereo not given)
inactive: [1] | [2] | [3] | [4] | [5] | [6] | [7] | [8] | [9] | [10] | [11] | [12] | [13] | [19] | [15] | [17] | [16]

CCC(=O)Nc1cccc(N)c1
inactive: [1] | [2] | [3] | [4] | [5] | [6] | [7] | [9] | [10] | [11] | [12] | [13] | [18] | [14] | [15] | [16]

Nc1nc(F)nc2c1ncn2[C@@H]1O[C@H](CO)[C@@H](O)[C@@H]1O
inactive: [1] | [2] | [3] | [4] | [5] | [6] | [7] | [9] | [10] | [11] | [12] | [13] | [18] | [19] | [14] | [15] | [17] | [16]

CCCOCC(C)OCC(C)O (stereo not given)
inactive: [1] | [2] | [3] | [4] | [5] | [6] | [7] | [9] | [10] | [11] | [12] | [13] | [20] | [14] | [15] | [17] | [16]

Source: PubChem BioAssay (Tox21)
